Assay results taken from PubChem BioAssay AID1159580 (chemical genetic matrix, 2015).
“And” between values parts separate entries of the source, which are not always exact repeats. Equal values may be shown once. Among all 5,500 compounds or so, about 2,000 (36%) were called active. About 18% were inconclusive and are not listed. Rule as the data show it: active = normalized growth mostly below about 0.91 (no sharp cut-off); inconclusive = no clear call, values can overlap the other calls; inactive = mostly above about 0.92. The list shows a part of the results.

Assay: chemical genetic growth profiling, strain panel (AID 1159580);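 also: tested at 20 µM; growth read once vehicle control cultures reached saturation at 30 °C; 1 = growth at the plate median or of vehicle wells; lower values mean less growth of the strain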
Conditions: growth OD

Measured: normalized growth

NCCc1c[nH]c2ccccc12
inactive: S. cerevisiae deletion strains, locus YJR075W, strain HOC1, active compounds read low 1.01 and 0.992 | S. cerevisiae deletion strains, locus YKL009W, strain mrt4, active compounds read low 0.991 | S. cerevisiae deletion strains, locus YKL068W, active compounds read low 0.987 | S. cerevisiae deletion strains, locus YKL085W, strain MDH1 (second series), active compounds read low 0.996 | S. cerevisiae deletion strains, locus YKL085W, strain MDH1, active compounds read low 0.996 | S. cerevisiae deletion strains, locus YKL160W, strain elf1, active compounds read low 0.968 | S. cerevisiae deletion strains, locus YKL190W, strain CNB1, active compounds read low 0.996 | S. cerevisiae deletion strains, locus YKR001C, strain vps1, active compounds read low 0.987 | S. cerevisiae deletion strains, locus YKR026C, strain gcn3, active compounds read low 0.958 | S. cerevisiae deletion strains, locus YKR091W, strain srl3, active compounds read low 0.976 | S. cerevisiae deletion strains, locus YLL001W, strain dnm1, active compounds read low 0.958 | S. cerevisiae deletion strains, locus YLL026W, active compounds read low 0.941 | S. cerevisiae deletion strains, locus YLL041C, strain sdh2, active compounds read low 0.965 | S. cerevisiae deletion strains, locus YLR027C, strain aat2, active compounds read low 0.974 | S. cerevisiae deletion strains, locus YLR039C, strain RIC1, active compounds read low 0.988 | S. cerevisiae deletion strains, locus YLR058C, strain SHM2, active compounds read low 0.975 | S. cerevisiae deletion strains, locus YLR102C, strain apc9, active compounds read low 0.996 | S. cerevisiae deletion strains, locus YLR113W, strain HOG1, active compounds read low 0.999 | S. cerevisiae deletion strains, locus YLR221C, strain rsa3, active compounds read low 0.998 | S. cerevisiae deletion strains, locus YLR258W, strain gsy2, active compounds read low 0.965 | S. cerevisiae deletion strains, locus YLR262C, strain YPT6 (second series), active compounds read low 0.956 | S. cerevisiae deletion strains, locus YLR262C, strain YPT6, active compounds read low 0.934 | S. cerevisiae deletion strains, locus YLR268W, strain sec22, active compounds read low 1.06 | S. cerevisiae deletion strains, locus YLR320W, strain mms22, active compounds read low 0.985 | S. cerevisiae deletion strains, locus YLR330W, strain CHS5, active compounds read low 0.973 | S. cerevisiae deletion strains, locus YLR342W, strain FKS1 (second series), active compounds read low 0.986 | S. cerevisiae deletion strains, locus YLR342W, strain FKS1, active compounds read low 0.972 | S. cerevisiae deletion strains, locus YLR357W, strain rsc2, active compounds read low 0.987 | S. cerevisiae deletion strains, locus YLR370C, strain arc18, active compounds read low 0.94 | S. cerevisiae deletion strains, locus YLR371W, strain rom2, active compounds read low 0.982 | S. cerevisiae deletion strains, locus YLR384C, strain iki3, active compounds read low 0.949 | S. cerevisiae deletion strains, locus YLR418C, strain cdc73, active compounds read low 0.99 | S. cerevisiae deletion strains, locus YML016C, strain PPZ1, active compounds read low 0.99 | S. cerevisiae deletion strains, locus YML032C, strain rad52, active compounds read low 1.01 | S. cerevisiae deletion strains, locus YML120C, strain ndi1, active compounds read low 0.962 | S. cerevisiae deletion strains, locus YML124C, strain tub3, active compounds read low 0.988 | S. cerevisiae deletion strains, locus YMR058W, strain fet3, active compounds read low 0.96 | S. cerevisiae deletion strains, locus YMR078C, strain ctf18, active compounds read low 0.986 | S. cerevisiae deletion strains, locus YMR125W, strain sto1, active compounds read low 0.96 | S. cerevisiae deletion strains, locus YMR129W, active compounds read low 0.973 | S. cerevisiae deletion strains, locus YMR205C, strain PFK2, active compounds read low 0.975 | S. cerevisiae deletion strains, locus YMR223W, strain ubp8, active compounds read low 0.955 | S. cerevisiae deletion strains, locus YMR231W, strain pep5, active compounds read low 0.97 | S. cerevisiae deletion strains, locus YMR263W, strain SAP30, active compounds read low 0.995 | S. cerevisiae deletion strains, locus YMR307W, strain GAS1, active compounds read low 0.987 | S. cerevisiae deletion strains, locus YNL067W, strain RPL9B, active compounds read low 1.03 | S. cerevisiae deletion strains, locus YNL071W, strain lat1, active compounds read low 0.973 | S. cerevisiae deletion strains, locus YNL128W, strain TEP1, active compounds read low 0.976 | S. cerevisiae deletion strains, locus YNL153C, strain GIM3, active compounds read low 1.02 | S. cerevisiae deletion strains, locus YNL175C, strain NOP13, active compounds read low 1 | S. cerevisiae deletion strains, locus YNL183C, strain NPR1, active compounds read low 0.97 | S. cerevisiae deletion strains, locus YNL197C, strain WHI3, active compounds read low 0.989 | S. cerevisiae deletion strains, locus YNL209W, strain ssb2, active compounds read low 0.96 | S. cerevisiae deletion strains, locus YNL224C, strain SQS1, active compounds read low 1 | S. cerevisiae deletion strains, locus YNL233W, strain BNI4, active compounds read low 1.01 | S. cerevisiae deletion strains, locus YNL248C, strain rpa49, active compounds read low 0.986 | S. cerevisiae deletion strains, locus YNL250W, strain rad50, active compounds read low 0.974 | S. cerevisiae deletion strains, locus YNL271C, strain bni1, active compounds read low 0.994 | S. cerevisiae deletion strains, locus YNL298W, strain CLA4, active compounds read low 0.995 | S. cerevisiae deletion strains, locus YNL307C, strain MCK1, active compounds read low 0.984 | S. cerevisiae deletion strains, locus YNL322C, strain KRE1 (second series), active compounds read low 0.943 | S. cerevisiae deletion strains, locus YNL322C, strain KRE1, active compounds read low 0.988 | S. cerevisiae deletion strains, locus YNR049C, strain mso1, active compounds read low 0.959 | S. cerevisiae deletion strains, locus YNR052C, strain pop2, active compounds read low 0.985 | S. cerevisiae deletion strains, locus YOL006C, strain TOP1, active compounds read low 1.05 | S. cerevisiae deletion strains, locus YOL012C, strain htz1 1.16 | S. cerevisiae deletion strains, locus YOL147C, strain pex11, active compounds read low 0.988 | S. cerevisiae deletion strains, locus YOR001W, strain rrp6, active compounds read low 0.971 | S. cerevisiae deletion strains, locus YOR061W, strain CKA2, active compounds read low 0.97 | S. cerevisiae deletion strains, locus YOR069W, strain VPS5, active compounds read low 0.992 | S. cerevisiae deletion strains, locus YOR070C, strain gyp1, active compounds read low 0.982 | S. cerevisiae deletion strains, locus YOR080W, strain dia2, active compounds read low 0.959 | S. cerevisiae deletion strains, locus YOR083W, strain WHI5 (second series), active compounds read low 0.966 | S. cerevisiae deletion strains, locus YOR083W, strain WHI5, active compounds read low 0.982 | S. cerevisiae deletion strains, locus YOR106W, strain vam3, active compounds read low 0.942 | S. cerevisiae deletion strains, locus YOR136W, strain idh2, active compounds read low 0.978 | S. cerevisiae deletion strains, locus YOR144C, strain elg1, active compounds read low 0.999 | S. cerevisiae deletion strains, locus YOR184W, strain ser1, active compounds read low 1 | S. cerevisiae deletion strains, locus YOR231W, strain MKK1, active compounds read low 0.979 | S. cerevisiae deletion strains, locus YOR265W, strain rbl2, active compounds read low 0.954 | S. cerevisiae deletion strains, locus YOR270C, strain vph1, active compounds read low 0.892 | S. cerevisiae deletion strains, locus YOR290C, strain snf2, active compounds read low 0.959 | S. cerevisiae deletion strains, locus YOR316C, strain cot1, active compounds read low 0.995 | S. cerevisiae deletion strains, locus YPL051W, strain arl3, active compounds read low 0.973 | S. cerevisiae deletion strains, locus YPL055C, strain LGE1, active compounds read low 0.99 | S. cerevisiae deletion strains, locus YPL078C, strain atp4, active compounds read low 0.943 | S. cerevisiae deletion strains, locus YPL106C, strain sse1, active compounds read low 0.916 | S. cerevisiae deletion strains, locus YPL240C, strain hsp82, active compounds read low 0.962 | S. cerevisiae deletion strains, locus YPL241C, strain CIN2, active compounds read low 0.99 and 0.999 | S. cerevisiae deletion strains, locus YPL256C, strain CLN2, active compounds read low 0.951 | S. cerevisiae deletion strains, locus YPR119W, strain clb2, active compounds read low 0.992 | S. cerevisiae deletion strains, locus YPR141C, strain kar3, active compounds read low 0.983 | S. cerevisiae deletion strains, locus YPR163C, strain tif3, active compounds read low 0.986 | S. cerevisiae deletion strains, locus YPR167C, strain met16, active compounds read low 0.994 | S. cerevisiae deletion strains, strain wtn01, active compounds read low 1.02 | S. cerevisiae strains, strain wild type, active compounds read low 0.987
